ATXN2 expr inh: reduces ATXN2 reporter expression in HEK-293 cells; HEK-293 ATXN2-luciferase reporter, luminescence, 24 h; Potency, µM (titrated, usually from 57 µM), inactives show top-dose activity change, negative = inhibition, hits mostly inhibitors; 360,000 compounds, 0.72% hits; further: on the % scale 0 is the no-effect control and ±100 the full control effect; nearly all actives have a fitted effect of over 55% in size
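qHTS (up to 57 uM final) was run with 24 h compound exposure of reporter cells at 37 °C. Each well was multiplexed: SteadyGlo luminescence measured ATXN2-luciferase expression after a fluorogenic Gly-Phe-AFC viability readout (25 uM final).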
A549 viability: kills or reduces viability of A549 cells in Nrf2 counter-screen; 390,000 compounds, 0.16% hits; AID 504648; Potency, µM (series often up to 46 µM), for the others: at the top dose activity change, negative = cytotoxicity, hits mostly inhibitors; A549 ARE-Fluc cells, CellTiter-Fluor viability, 18-24 h; further: on the % scale 0 is the no-effect control and ±100 the full control effect
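A549 ARE_Fluc cells in 5% FBS OPTI-MEM were exposed to compounds in concentration-response for 18-24 h at 37 deg C. Viability was read by CellTiter-Fluor fluorescence (Ex 405/Em 525) after 30 min, before the luciferase read.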
Nrf2 inh: blocks Nrf2 signaling | Potency, µM (titrated, usually from 46 µM), for inactives: top-dose activity change, negative = inhibition, hits mostly inhibitors | A549 ARE-Fluc reporter, luciferase luminescence, 18-24 h | 360,000 compounds, 2.1% hits; further: on the % scale 0 is the no-effect control and ±100 the full control effect; nearly all actives have a fitted effect of over 60% in size
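A549 ARE_Fluc cells (5000/well, 5% FBS OPTI-MEM) pre-incubated 2 h, then treated with compounds 18-24 h at 37C/5% CO2 in concentration-response. CellTiter-Fluor viability read first; BugLite luciferase luminescence after 15 min at room temperature gives Nrf2 activity.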
S2 tox: reduces viability in counter-screen for ATXN expression inhibitors | Potency, µM (top dose mostly 56.7 µM), hits mostly cytotoxic | 400,000 compounds, 0.49% hits | S2 cells (HEK-293 line with an ATXN2-luciferase reporter) viability, CellTiter-Fluor protease fluorescence, 24 h; further: nearly all actives have a fitted effect of over 40% in size
HepG2 tox: HepG2 cytotoxicity, counter-screen for TGF-b inhibitors; Potency, µM (highest dose often 46.1 µM), inactives show at the top dose activity change, negative = cytotoxicity, usual class: cytotoxic; AID 588856; 410,000 compounds, 0.76% hits; HepG2 CAGA-GFP viability, ATP luminescence, 18 h
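HepG2 CAGA-GFP cells (1000/well, DMEM with 1% FBS) received compound, then TGF-beta at 500 pg/mL final, and were incubated 18 hours at 37 degrees C. Viability was read by CellTiter-Glo luminescence. Media-only wells were set as complete cell-killing and DMSO as no toxicity.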
TGFb SMAD3 inh: TGF-b pathway inhibition; 410,000 compounds, 1.2% hits; AID 588855; Potency, µM (titrated, usually from 46.1 µM), inactives show top-dose activity, negative = inhibition, actives largely listed as inhibitors; HepG2 CAGA-GFP TGF-b/SMAD3 reporter, GFP fluorescence, 18 h; TGF-beta stimulated, 500 pg/mL final; further: on the % scale 0 is the no-effect control and ±100 the full control effect; nearly all actives have a fitted effect of over 65% in size
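HEPG2 CAGA-GFP, 1000 cells/well; 2 h settle, 37 C; cpd via pin tool; TGF-b 500 pg/mL final; 18 h, 37 C; GFP imaging ex488/em500-530; %Activity normalised to -TGF-b and +DMSO controls; CRC fit, curve class.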
Active calls of the source: *; i = inactive; ? = inconclusive; / = not tested or not shown; [ ] = another dose, or the depositor's remark. Rows were chosen to be rich in hits. Some 3.8% of all compounds tested hit in one or more screens of this group. The call rests on the fitted dose curve; in most records, active means well fitted curve in the direction sought with a large enough effect; inconclusive means small, poorly fitted or top-dose-only effect, or another doubt; inactive means no such curve, though single readings can be large; an effect the other way counts as inactive or inconclusive. Potency means the concentration at half of the fitted maximal effect.

SMILES	ATXN2 expr inh	A549 viability	Nrf2 inh	S2 tox	HepG2 tox	TGFb SMAD3 inh
C#CCOCC1CNC(=S)O1 (stereo not drawn)	/	/	/	i	3%	-14%
CCOC(=O)N1CCN(C(=O)c2cc(COc3ccc4ncccc4c3)on2)CC1	?	-13%	18µM*	i	-19%	-5%
O=C(Cc1ccccc1F)Nc1nc(-c2ccc(F)cc2)cs1	-10%	-12%	6%	i	-4%	-20%
O=C(O)CNC(=O)c1ccc(Oc2c(F)c(F)c(Oc3ccc(C(=O)NCC(=O)O)cc3)c(F)c2F)cc1	7%	0%	11%	i	-10%	2%
N#Cc1sc(NCc2ccccn2)nc1Cl	5%	1%	18%	i	-6%	10%
CCCCC[n+]1ccn(C2=C([O-])c3ccccc3C(=O)/C2=N\S(=O)(=O)c2ccccc2)c1	?	?	?	i	6.3µM*	?
COc1cc(OC)c(NC(=S)Nc2cc(Cl)cc(Cl)c2)cc1Cl	?	0%	21µM*	?	12%	?
CC(=O)Nc1ccc(S(=O)(=O)NCCSCc2c(Cl)cccc2Cl)cc1	-14%	-21%	15µM*	?	-15%	6%
O=[N+]([O-])c1ccc(NN=Cc2ccc(O)cc2O)nc1	?	?	-16%	i	-13%	2%
Cc1ccc(Nc2nc(N)nc(CSC(=S)N3CCN(c4ccccc4)CC3)n2)cc1	-6%	-2%	-35%	i	-33%	-15%
CC(C)(C)n1ncc2c(=O)n(Cc3ccc(SC(F)(F)F)cc3)cnc21	/	/	/	/	-32%	16µM*
Nc1ccc(S(=O)(=O)Nc2cccc3cccnc23)cc1	/	3%	11%	/	/	/
Fc1cccc(CCN2CCNC[C@H]2Cc2cccc3ccccc23)c1	-23%	3%	20%	?	16µM*	16µM*
COc1cc(OC)c(NC(=S)Nc2cccc(C(C)=O)c2)cc1Cl	-16%	5%	-17%	i	-14%	-19%
CC(=O)N1CCN(c2ccc(OCc3nn(C)c(C)c3-c3cccc4c(CCCOc5cc(C)c(Cl)c(C)c5)c(C(=O)O)n(Cc5cccnc5)c34)cc2)CC1	11%	/	/	/	/	/
C#CCOCCOCCOCCNc1nc(N2CCN(C(=O)[C@H]([C@@H](C)CC)n3cc(CCCN=C(N)N)nn3)CC2)nc(N2CCN(C(=O)[C@H]([C@@H](C)CC)n3cc(CCC(=O)O)nn3)CC2)n1	8%	-2%	8%	i	11%	16%
Cc1ccc(NC(=O)C2=CC(c3cccs3)=NS(=O)(=O)N2C)cc1	-16%	?	?	i	-36%	?
COc1ccc2nc(SCCOC(=O)Nc3ccc(Cl)cc3)nc(C)c2c1	-33%	?	23µM*	i	4%	?
O=C(COc1ccccc1)N(Cc1cccnc1)c1nc2c(F)cccc2s1	/	0%	/	/	-16%	?
Cc1ccc(-c2nc(CCNC(=O)C(=O)Nc3ccc(C)c(Cl)c3)cs2)cc1	/	-5%	/	/	0%	-4%
CCOC(=O)C1=C(CCl)NC(=O)NC1c1ccc2c(c1)OCO2 (stereo not drawn)	-22%	-18%	15µM*	i	-47%	?
Cc1ccc(S(=O)(=O)Nc2ccc3c4c(cccc24)CC3)c(C)c1	-29%	-15%	?	i	-5%	?
COCCNC(=O)CCCn1c(SCC(=O)c2ccc(Br)cc2)nc2c(sc3ccccc32)c1=O	/	-8%	16%	/	0%	-1%
COc1ccc(S(=O)(=O)N/N=C\c2ccc3c(c2)OCO3)c(OC)c1	-25%	-7%	10µM*	?	-1%	0%
COc1ccc(CCNC(=O)c2cc3c(cc2Cl)N2CCCCCC2=NS3(=O)=O)cc1	-17%	4%	-20%	i	33%	11%
SMILES	ATXN2 expr inh	A549 viability	Nrf2 inh	S2 tox	HepG2 tox	TGFb SMAD3 inh
CN1CCC(CNc2ccc3ncc(-c4cccc(OC(F)(F)F)c4)n3n2)CC1	24µM*	/	/	/	/	/
CCN(CC(=O)Nc1c(F)cccc1F)C(=O)C1COc2ccccc2O1 (stereo not drawn)	4%	1%	?	i	-8%	3%
CCN(CC)c1ccc(/C=N/Nc2nc3ccccc3[nH]2)c(O)c1	?	?	26µM*	5µM*	-32%	16µM*
O=C(/C=C/c1cccnc1)c1ccc([N+](=O)[O-])cc1	-29%	5%	13%	i	-37%	-4%
O=C(O)Cn1ncn(-c2ccc(OC(F)(F)F)cc2)c1=O	-18%	-1%	3%	i	-3%	4%
NC(=O)C(c1ccc(Cl)cc1)c1ccc(Sc2ccc(Cl)cc2)nn1 (stereo not drawn)	-22%	-12%	16µM*	i	-14%	?
COCCN(Cc1cc2cc(C)ccc2nc1Cl)C(=O)Nc1ccccc1OC	/	-1%	?	i	-1%	8%
COC(=O)c1cc(=O)n(Cc2ccco2)c(=Nc2ccc(F)c(Cl)c2)s1	28µM*	?	26µM*	/	-98%	13µM*
Cc1cc(NC(=O)CSc2nc(-c3ccc(Cl)cc3)cs2)no1	-23%	-3%	-21%	i	-7%	1%
COc1ccc(CNC(=O)CCNC(=O)C2CCN(S(=O)(=O)c3ccc(OC)cc3)CC2)cc1	/	/	/	i	-8%	-1%
Cc1ccc2nc(-c3ccccn3)c(N)n2c1	0%	/	/	i	10µM*	17%
Cc1ccccc1S(=O)(=O)N1[C@@H](c2ccc(Br)cc2)C(C(=O)O)=CC[C@H]1c1ccc(Cl)cc1	-9%	-15%	?	?	-78%	18µM*
Cc1cc(C)cc(C(=O)OCC(=O)Nc2cccc(S(=O)(=O)NC3=NCCCCC3)c2)c1	-3%	?	23µM*	i	-9%	?
O=C(Cc1ccccc1)c1nnc(-c2ccccc2)o1	32%	5%	10%	i	11%	36%
Cc1ccc(CCNC(=O)CCCc2nnc3n(C)c(=O)c4sccc4n23)cc1	-12%	4%	0%[9.27 µM]	i	-7%	-9%
CN(C)S(=O)(=O)c1ccc(C(=O)NCCSc2c(-c3ccc(Br)cc3)[nH]c3ccccc23)cc1	-3%	-9%	-12%[9.27 µM]	?	-26%	?
CC(C)c1ccc(/C=C/C(=O)Nc2ccc(CN3CCOCC3)cc2)cc1	?	?	23µM*	?	-8%	-8%
